We go through three molecules from PubChem BioAssay (NCATS).

Inconclusive results are not listed. Calls of active or inactive are those of the source. Unless noted, calls follow the shape of the dose curve; as a rule, active = well fitted curve in the direction sought with a large enough effect; inconclusive = small, poorly fitted or top-dose-only effect, or another doubt; inactive = no such curve, though single readings can be large; an effect the other way counts as inactive or inconclusive.

The target of test [1] is Cytochrome P450 1A2 (Homo sapiens) (UniProt P05177). Description: p450-cyp1a2 (AID 410; calls by dose curve; also: potency is read from the fitted curve at half-maximal effect). The essentials: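 Luminescent readout of luciferin formed from Luciferin-ME by human CYP1A2; data normalized against complete inhibition by 57 uM furafylline. Enzyme 20nM, substrate 100uM at Km, 100mM KPO4 buffer, 60 min reaction at room temperature.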
In test [2] the target is Glucocorticoid receptor (Homo sapiens) (UniProt P04150). Description: GR-GFP Redistribution (AID 450;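 active = compounds whose dose series gives a full or clear partial fitted curve of increased nuclear translocation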; also: potency is read from the fitted curve at half-maximal effect). The conditions noted are these: U2OS GR-GFP nuclear translocation, laser cytometry, 2 h.
In test [3] the target is Mitogen-activated protein kinase 10 (Mus musculus) (UniProt Q61831). Kind of test: JNK3 AlphaScreen Assay (AID 530; active = well fitted curve in either direction with a large enough effect, not every such curve was filed as active;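 also: kinase came from lysate of stimulated human HepG2 cells; signal reports phosphorylation of biotinylated GST-cJun 1-79 at Ser73 with 10 µM ATP; % is scaled to controls: 0 for no effect and ±100 for the full control effect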). The gist of the method:
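Pre-activated (IL-1β/TNFα) JNK3 in HepG2 lysates phosphorylates biotin-GST-cJun(1-79), 10 uM ATP; anti-phospho-cJun(Ser73) AlphaScreen read at room temperature, pH 7.6 Tris buffer. Compounds pre-incubated 15 min as titrations.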
(In Alpha technology, singlet oxygen from a donor bead excites a nearby acceptor bead.)

The target of test [4] is 3',5'-cyclic-AMP phosphodiesterase 4B (Homo sapiens) (UniProt Q07343). Kind of test: qHTS Assay for Inhibitors of PDE-IV (AID 607; active = well fitted activation curve with a large enough effect in the main read-out, with a control signal flat, not every such curve was filed as active; also: potency is read from the fitted curve at half-maximal effect). The essentials:
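Live HEK293 cells with a modified cyclic nucleotide-gated (CNG) channel report intracellular cAMP via membrane-potential dye fluorescence (ex 535/em 590 nm). Endogenous PDE-IV was targeted. Compounds were tested at up to 22.9 uM final; RO 20-1724 100 uM served as control.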
Background: qHTS replaces the single test concentration by a dilution series.

The target of test [5] is DNA dC->dU-editing enzyme APOBEC-3G (Homo sapiens) (UniProt Q9HC16). Kind of test: qHTS for inhibitors of Vif-A3G interactions: Validation (AID 588379). Also: 0% is about no effect. The essentials:
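HeLa cells stably expressing Vif and A3G-eYFP, 700 cells/well, incubated overnight at 37 deg C, then exposed to compound overnight at 37 deg C. Inhibition of Vif-mediated degradation read as increased yellow fluorescence (Ex 488/Em 500-530) by laser-scanning cytometry.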

Test [6] can be described thus: Primary qHTS for small molecule stabilizers of the endoplasmic reticulum resident proteome: Secreted ER Calcium Modulated Protein (SERCaMP) assay (AID 1508630). Also: % is scaled to controls: 0 for no effect and ±100 for the full control effect. The gist of the method:
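GLuc-SERCaMP-expressing SH-SY5Y cells, pretreated 16 h with compound, are challenged with thapsigargin to empty ER calcium stores; after 4 h, coelenterazine is added directly to the medium and luminescence is imaged.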

Test [7] can be described thus: Confirmatory screen NINDS Rhodamine qHTS for Zika virus inhibitors (AID 1347161). Also: nearly all actives have a fitted effect of over 60% in size. Also: potency is read from the fitted curve at half-maximal effect.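 As to activity change, negative = inhibition: purified Zika NS2B-NS3 protease with linked NS2B cofactor domain and Rhodamine110 peptide substrate; plate controls were no-inhibitor control for no effect and no-enzyme control for full effect.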 The essentials:
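Percent inhibition, normalized to uninhibited and enzyme-free controls, is fitted to a 4-parameter Hill equation. Fluorescence change comes from a 15-min cleavage of 1.5 microM bis-peptide Rhodamine110 substrate by 25 nM linked NS2B-NS3 at room temperature.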

Test [8] has as its system Zika virus NS2B-NS3 protease (linked). Description: 384 well plate NINDS AMC confirmatory qHTS for Zika virus inhibitors (AID 1347163). Also: potency is read from the fitted curve at half-maximal effect; nearly all actives have a fitted effect of over 50% in size. The gist of the method:
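Linked NS2B-NS3 protease (final 5 nM, 30 nM or 60 nM) was preincubated with compounds (final up to 1 mM) for ~15 minutes. Ac-VKTGKR-AMC substrate (final 30 microM) then reacted for 25 minutes at room temperature in the dark. Fluorescence (ex 355/em 460 nm) was normalized to no-enzyme and no-inhibitor controls.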

Test [9] concerns Zika virus NS2B-NS3 protease (linked construct). Kind of test: 384 well plate NINDS Rhodamine confirmatory qHTS for Zika virus inhibitors (AID 1347164).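 Also: fluorescence from protease cleavage of Ac-LKRR-rhodamine 110 substrate; potency is read from the fitted curve at half-maximal effect; nearly all actives have a fitted effect of over 65% in size.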 The essentials:
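Linked protease at a final 5 nM, 30 nM or 60 nM was preincubated ~15 min with compounds, then given 10 microM Ac-LKRR-Rhodamine 110. Fluorescence (ex 485/em 538 nm) after 25 min in the dark at room temperature.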

A short description of test [10]: Tertiary RLuc qRT-PCR qHTS assay for Zika virus inhibitors (AID 1347169). Also: top concentration of the series differs between compounds; % is scaled to controls: 0 for no effect and ±100 for the full control effect; nearly all actives have a fitted effect of over 55% in size. The gist of the method:
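Vero cells (1,000 per well) plated overnight at 37 degrees C, treated with compound in DMSO, then infected with recombinant ZIKV-RLuc (Cambodian) at MOI 1-2 for 48-72 hrs. Live-cell Renilla luciferase substrate added; luminescence read after 1-1.5 hrs.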
(In general: Quantitative PCR measures a nucleic acid by following its amplification.)

The target of test [11] is Cytochrome P450 3A4 (Homo sapiens) (UniProt P08684). Kind of test: qHTS Assay for Inhibitors and Substrates of Cytochrome P450 3A4 (AID 884). Also: potency is read from the fitted curve at half-maximal effect; nearly all actives have a fitted effect of over 50% in size. The essentials:
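20 nM human CYP3A4 with 25 uM Luciferin-PPXE (at KM) in 200 mM KPO4, preincubated 10 min with compound; NADPH regeneration started a 60 min RT reaction. Luciferin detected by luminescence, normalized to 57 uM ketoconazole as full inhibition.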

Test [12] has the same target. Kind of test: qHTS Assay for Activators of Cytochrome P450 3A4 (AID 885). Also: nearly all actives have a fitted effect of over 65% in size. The gist of the method: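 Quantitative HTS format: compounds preincubated with 20nM human CYP3A4 and Luciferin-PPXE substrate at KM, reaction started by NADPH regeneration, stopped after 60 min, luciferase luminescence read 20 min later.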
A short description of test [13]: Confirmation and Secondary Assay for Modulators of Hemoglobin Beta Chain Splicing at IVS2 654 locus (AID 910).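 Also: HeLa cells stably carrying EGFP split by mutant beta-globin IVS2-654 intron; % of control where 0% means no effect.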 The gist of the method: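 HeLa cells stably expressing EGFP interrupted by β-globin IVS2-654 intron, seeded overnight in Opti-MEM/2% FCS, then treated 2 days at 37 °C. Restored splicing read as total peak GFP intensity per well by laser scanning cytometry (488 nm excitation, 500–520 nm emission); 500 nM antisense PNA as control.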

The nature of test [14]: Confirmation and Secondary Assay for Modulators of Hemoglobin Beta Chain Splicing at IVS2 705 locus (AID 930).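 Also: HeLa cells stably expressing the EGFP-705 splicing reporter; GFP fluorescence per well restored by corrected splicing of the IVS2-705 intron in EGFP; % of control where 0% means no effect.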 The essentials: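 HeLa cells stably carrying EGFP interrupted by mutant beta-globin intron 2 (IVS2-705) treated 2 days at 37C with compound; 500 nM antisense PNA as control. Correct splicing read as total peak GFP intensity per well by laser-scanning cytometry.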

Test [15] is described as follows: qHTS Assay for Lipid Storage Modulators (AID 1519; calls by dose curve; as to activity change, negative = inhibition: % is scaled to controls: 0 for no effect and ±100 for the full control effect). Conditions: Drosophila S3 cells, BODIPY lipid droplet/cell ratio, laser cytometry, cells loaded with oleic acid. The gist of the method:
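Cells seeded at 5,000 per well were treated with compounds over a concentration series and loaded with oleic acid (400 uM, as added). Lipid droplet fluorescence (488 nm excitation, 500-530 nm channel) was read by laser-scanning cytometry and normalized to 20 uM Triacsin C.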

Cytochrome P450 3A4 (Homo sapiens), sequence (P08684 whole entry, looked up): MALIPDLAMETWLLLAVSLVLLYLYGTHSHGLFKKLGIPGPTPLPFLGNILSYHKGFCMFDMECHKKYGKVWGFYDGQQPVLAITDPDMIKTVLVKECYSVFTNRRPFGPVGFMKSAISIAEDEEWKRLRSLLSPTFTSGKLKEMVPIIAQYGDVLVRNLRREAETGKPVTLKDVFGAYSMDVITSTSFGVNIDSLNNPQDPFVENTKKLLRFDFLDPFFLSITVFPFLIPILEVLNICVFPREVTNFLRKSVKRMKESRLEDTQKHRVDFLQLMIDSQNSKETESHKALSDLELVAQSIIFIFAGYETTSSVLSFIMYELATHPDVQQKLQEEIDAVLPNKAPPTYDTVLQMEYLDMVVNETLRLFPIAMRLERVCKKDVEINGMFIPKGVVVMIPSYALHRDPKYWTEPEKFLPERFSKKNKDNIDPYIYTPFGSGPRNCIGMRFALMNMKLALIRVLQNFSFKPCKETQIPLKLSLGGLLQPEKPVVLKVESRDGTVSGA
Glucocorticoid receptor (Homo sapiens), sequence (P04150 whole entry, looked up): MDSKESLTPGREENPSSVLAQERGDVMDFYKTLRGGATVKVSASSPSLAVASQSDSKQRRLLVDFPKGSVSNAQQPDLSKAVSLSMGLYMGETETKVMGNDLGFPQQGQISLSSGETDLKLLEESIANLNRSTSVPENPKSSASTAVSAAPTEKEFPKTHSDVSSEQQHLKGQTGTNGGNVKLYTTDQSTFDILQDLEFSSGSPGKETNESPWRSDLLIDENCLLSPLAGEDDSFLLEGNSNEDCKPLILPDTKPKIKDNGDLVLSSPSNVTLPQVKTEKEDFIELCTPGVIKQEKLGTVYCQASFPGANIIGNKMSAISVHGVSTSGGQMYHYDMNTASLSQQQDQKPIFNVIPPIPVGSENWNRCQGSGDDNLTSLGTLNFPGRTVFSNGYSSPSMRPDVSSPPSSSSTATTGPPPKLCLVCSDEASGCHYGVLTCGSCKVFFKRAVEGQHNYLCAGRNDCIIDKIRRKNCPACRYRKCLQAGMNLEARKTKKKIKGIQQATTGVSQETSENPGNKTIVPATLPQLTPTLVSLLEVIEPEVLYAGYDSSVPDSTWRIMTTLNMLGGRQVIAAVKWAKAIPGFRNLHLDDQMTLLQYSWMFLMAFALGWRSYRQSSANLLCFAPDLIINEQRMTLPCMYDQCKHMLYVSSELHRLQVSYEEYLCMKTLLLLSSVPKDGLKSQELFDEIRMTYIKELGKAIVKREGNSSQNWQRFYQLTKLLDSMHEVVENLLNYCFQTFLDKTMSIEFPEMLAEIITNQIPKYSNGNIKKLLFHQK
3',5'-cyclic-AMP phosphodiesterase 4B (Homo sapiens), sequence (Q07343 whole entry, looked up): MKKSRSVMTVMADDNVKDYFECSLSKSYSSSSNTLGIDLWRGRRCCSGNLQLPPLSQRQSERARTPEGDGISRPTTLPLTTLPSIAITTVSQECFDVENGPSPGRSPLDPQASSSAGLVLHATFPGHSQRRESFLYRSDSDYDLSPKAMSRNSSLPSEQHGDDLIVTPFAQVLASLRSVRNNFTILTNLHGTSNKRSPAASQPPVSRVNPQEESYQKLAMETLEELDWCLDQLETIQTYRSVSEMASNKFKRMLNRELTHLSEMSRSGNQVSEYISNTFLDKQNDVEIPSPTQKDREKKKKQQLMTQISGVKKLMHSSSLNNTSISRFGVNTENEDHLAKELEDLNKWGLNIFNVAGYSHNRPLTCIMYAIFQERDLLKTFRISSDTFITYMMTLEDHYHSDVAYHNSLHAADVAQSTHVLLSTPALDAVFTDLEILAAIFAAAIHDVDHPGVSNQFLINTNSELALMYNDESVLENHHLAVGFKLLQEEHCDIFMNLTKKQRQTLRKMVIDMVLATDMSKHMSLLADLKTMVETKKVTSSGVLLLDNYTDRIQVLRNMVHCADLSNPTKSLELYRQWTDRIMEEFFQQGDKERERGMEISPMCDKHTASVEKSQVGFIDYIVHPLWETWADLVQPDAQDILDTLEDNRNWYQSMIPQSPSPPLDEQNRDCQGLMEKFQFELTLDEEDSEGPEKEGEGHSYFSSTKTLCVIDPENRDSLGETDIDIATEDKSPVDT
DNA dC->dU-editing enzyme APOBEC-3G (Homo sapiens), sequence (Q9HC16 whole entry, looked up): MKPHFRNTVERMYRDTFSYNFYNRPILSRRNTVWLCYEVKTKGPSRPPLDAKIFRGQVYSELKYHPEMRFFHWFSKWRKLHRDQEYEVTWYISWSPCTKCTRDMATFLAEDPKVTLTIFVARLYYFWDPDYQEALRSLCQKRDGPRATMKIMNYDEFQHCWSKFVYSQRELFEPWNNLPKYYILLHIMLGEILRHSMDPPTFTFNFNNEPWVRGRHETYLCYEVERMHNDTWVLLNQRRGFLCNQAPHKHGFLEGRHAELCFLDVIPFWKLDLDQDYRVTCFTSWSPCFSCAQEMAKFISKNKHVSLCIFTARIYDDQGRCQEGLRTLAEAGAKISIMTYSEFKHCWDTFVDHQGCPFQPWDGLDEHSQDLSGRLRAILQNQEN
Cytochrome P450 1A2 (Homo sapiens), sequence (P05177 whole entry, looked up): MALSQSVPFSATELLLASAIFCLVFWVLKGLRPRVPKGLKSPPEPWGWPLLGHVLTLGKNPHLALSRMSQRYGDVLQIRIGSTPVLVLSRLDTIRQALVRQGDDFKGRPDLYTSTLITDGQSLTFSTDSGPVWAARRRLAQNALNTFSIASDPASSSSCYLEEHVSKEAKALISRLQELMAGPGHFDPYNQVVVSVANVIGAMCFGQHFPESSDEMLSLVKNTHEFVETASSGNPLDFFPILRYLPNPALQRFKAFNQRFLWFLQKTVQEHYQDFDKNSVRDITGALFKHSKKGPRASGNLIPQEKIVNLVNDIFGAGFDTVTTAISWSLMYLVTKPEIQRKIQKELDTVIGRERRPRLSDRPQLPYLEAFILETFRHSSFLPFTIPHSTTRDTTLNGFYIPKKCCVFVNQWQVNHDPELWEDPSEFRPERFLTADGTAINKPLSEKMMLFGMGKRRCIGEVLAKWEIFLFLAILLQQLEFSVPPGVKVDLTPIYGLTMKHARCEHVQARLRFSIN

On to `CCCn1c(=O)c2[nH]c(-c3ccccc3)nc2n(CCC)c1=O`, for which the results for the Potency in test [1], in test [2] and in [4] were 0.0794 µM (active), > 46 µM (inactive) and 0.379 µM (active), respectively. The Potency result in [3], in test [5] and in test [6] was “inactive” throughout.

For `O=S(=O)(Nc1ccc(O)c(Sc2nc3ccccc3s2)c1)c1cc(Cl)ccc1Cl`, the Potency is 22.4 µM (active) in test [7], 112 µM (active) in [8] and 44.7 µM (active) in test [9]. Besides, the Potency result in test [10] was “inactive”.

For the molecule `O=C1C=CC(=O)c2c(O)c(Cl)c(Cl)c(O)c21`, in test [11], the Potency was 31.6 µM (active). The Potency entry in [12], in test [7] and in test [10] was “inactive” each time. The result in test [13] and in test [14] was inactive. In [15] (at 57.5 µM (top of the series)), the activity change, negative = inhibition was 5.17% (inactive). For the same molecule, the max response in test [15] (measured here: cell count channel max response) came to 0.303%; in [15] (measured here: lipid channel max response), 7.95%.
